Compounds with a hit are over-represented: about 5.7% of the library has one in this group of screens.
ssDAF-12 act – activates DAF-12 receptor from parasite S. stercoralis. HEK293 ssDAF-12/GRIP1 lit1-tk-luc reporter, luminescence; % of 3 µM dafachronic acid response. activation, % at 6.8 µM. 370,000 compounds, 1% hits;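 active means activation above the mean over all tested compounds plus 3 SD, cut at about 0.9% in these data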
AHR act – activators of human aryl hydrocarbon receptor; AID 2796; AHR-responsive luciferase reporter cells, luminescence; 320,000 compounds, 2.5% hits; P35869; activation, % at 5 µM; in the data active means activation above about 47%
Target sequence (P35869 whole entry, looked up): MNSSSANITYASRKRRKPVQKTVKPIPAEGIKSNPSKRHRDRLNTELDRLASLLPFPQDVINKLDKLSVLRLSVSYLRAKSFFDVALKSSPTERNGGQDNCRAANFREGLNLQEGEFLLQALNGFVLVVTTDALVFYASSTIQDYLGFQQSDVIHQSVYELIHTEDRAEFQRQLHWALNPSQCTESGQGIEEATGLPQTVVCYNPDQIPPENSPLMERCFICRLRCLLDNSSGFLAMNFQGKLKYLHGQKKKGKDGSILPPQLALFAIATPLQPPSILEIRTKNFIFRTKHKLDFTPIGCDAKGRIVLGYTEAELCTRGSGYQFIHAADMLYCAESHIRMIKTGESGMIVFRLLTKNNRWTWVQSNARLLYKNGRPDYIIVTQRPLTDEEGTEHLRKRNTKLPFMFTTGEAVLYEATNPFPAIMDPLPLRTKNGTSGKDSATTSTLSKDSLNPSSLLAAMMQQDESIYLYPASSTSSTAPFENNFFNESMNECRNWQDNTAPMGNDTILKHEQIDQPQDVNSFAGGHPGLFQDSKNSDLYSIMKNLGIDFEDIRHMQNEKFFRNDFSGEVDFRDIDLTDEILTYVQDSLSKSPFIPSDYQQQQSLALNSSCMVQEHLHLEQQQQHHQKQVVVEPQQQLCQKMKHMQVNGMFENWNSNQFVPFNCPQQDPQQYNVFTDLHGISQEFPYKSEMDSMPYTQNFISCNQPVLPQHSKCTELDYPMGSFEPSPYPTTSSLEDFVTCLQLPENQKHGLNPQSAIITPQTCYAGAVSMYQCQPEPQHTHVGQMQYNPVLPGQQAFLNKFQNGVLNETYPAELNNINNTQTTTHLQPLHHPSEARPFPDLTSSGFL
DAX1 inh-1 – inhibitors of DAX1 repression of SF-1 activated StAR promoter | 370,000 compounds, 1.1% hits | HEK293T StAR-luciferase reporter, SF-1/DAX-1 repression relief | inhibition, % at 6.8 µM;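 active means inhibition above the mean over all tested compounds plus 3 SD, cut at about 3.6% in these data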;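 further: higher inhibition means more luminescence from relief of DAX-1 repression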
DAX1 inh-2 – inhibitors of human orphan nuclear receptor DAX1 (NR0B1) | P51843 | HEK293 Gal4-DAX1 luciferase reporter, luminescence | inhibition, % at 6.75 µM | 340,000 compounds, 0.99% hits;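 active means inhibition above the mean over all tested compounds plus 3 SD, cut at about 4.2% in these data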;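 further: inhibition shows as a rise in luminescence from relieved DAX1 repression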
hcDAF-12 act – activators of H. contortus DAF-12 nuclear receptor. AID 652067. HEK293 hcDAF-12 lit1-tk-luc reporter, luminescence; 0% DMSO, 100% Δ7-dafachronic acid. 370,000 compounds, 1.4% hits. activation, % at 6.8 µM;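 active means activation above the mean of all tested compounds plus 3 SD, cut at about 5.5% in these data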
hgDAF12 agonist – activates the H. glycines DAF-12 receptor ligand-binding domain. HEK293 GAL4-hgDAF12 UAS-luciferase reporter, agonist luminescence; normalized to butyrate control. activation, % at 6.8 µM. 370,000 compounds, 1.8% hits. AID 687014;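 active means activation above a cutoff set at the mean of all screened compounds plus 3 SD, cut at about 10% in these data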
DAX1 conf – NR0B1 (human) inhibition, confirmation; shares compounds with DAX1 inh-1; HEK293T StAR-promoter luciferase reporter, SF-1/DAX-1 repression; inhibition, % at 6.8 µM; 2,400 compounds, 87% hits; AID 652134;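 active means inhibition above the average of every tested compound plus 3 SD, cut at about 3.8% in these data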;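 further: active compounds raise luminescence by relieving repression of the StAR reporter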
SF1 mutant ctr – nonselective inhibitor or artifact in SF-1 mutant DAX1 counter-screen; shares compounds with DAX1 inh-1; HEK293 StAR-luciferase, SF-1 AF2 mutant, luminescence; inhibition, % at 6.8 µM; 2,400 compounds, 78% hits;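 active means inhibition above the mean of all tested compounds plus 3 SD, cut at about 3% in these data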
A number is an active result; i = inactive; nt = no result given.

SMILES	ssDAF-12 act	AHR act	DAX1 inh-1	DAX1 inh-2	hcDAF-12 act	hgDAF12 agonist	DAX1 conf	SF1 mutant ctr
Nc1nc2ccccc2n1S(=O)(=O)c1ccccc1	i	nt	4.8	nt	i	i	i	i
CCc1ccccc1N(CC(=O)NCc1ccco1)C(=O)CCC(=O)Nc1nccs1	i	i	i	i	i	i	nt	nt
CCOc1cc(C(=O)NN=C2CCCC2)cc(OCC)c1OCC	i	i	6.9	i	i	i	i	i
O=c1nc2ccccc2c2n1CC(CN1CCN(C(c3ccccc3)c3ccccc3)CC1)N2 (stereo unspecified)	i	i	i	i	i	i	nt	nt
O=C(Nc1cccc(C(F)(F)F)c1)c1cc[n+]([O-])cc1	i	i	i	i	i	i	nt	nt
CC(=O)c1ccc(NC(=O)c2cnn3ccccc23)cc1	i	i	5.8	i	i	i	5.3	i
CCOC(=O)c1nn(-c2ccc3c(c2)OCCO3)cc1O	i	i	8.0	i	i	13	9.7	5.7
CC(C)(C)c1ccc(C(=O)/C=C2\NC(=O)CS2)cc1	i	i	5.2	i	6.1	12	18	9.2
COc1c2c(c(OC)c3ccccc13)[C@]1(OC2)O[C@H](CCO)C[C@H](O)[C@H]1O	i	nt	i	nt	i	i	nt	nt
CC(C)c1ccc2nc(N)sc2c1	i	i	5.9	i	5.8	11	11	6.6
Cn1ccc(C(=O)NC(=S)Nc2ccc([N+](=O)[O-])cc2O)n1	i	nt	8.3	i	i	i	10	5.8
C=CCOc1c(Br)cc(CNc2ccc(NC(=O)CCC)cc2)cc1OCC	i	i	i	i	i	i	nt	nt
CC1(C(=O)N2CCC(Oc3cccnc3)CC2)CC1	i	nt	i	nt	i	i	nt	nt
Cc1ccc(-c2nc(N/N=C/c3ccccc3[N+](=O)[O-])c3ccccc3n2)cc1	i	i	i	i	i	i	nt	nt
Nc1nc(N)c(N=Nc2ccccc2)c(=O)[nH]1	i	nt	5.7	i	i	i	5.5	3.2
N#Cc1c(N)[nH]c(C(=O)c2ccccc2)c1-c1ccc(Br)cc1	i	nt	i	nt	i	i	nt	nt
O=C(O)CCCN1C(=O)c2cccc3cccc(c23)C1=O	i	i	i	i	i	i	nt	nt
C/C(=N\Nc1ccc(C(=O)O)cc1)c1ccc(-n2ccnc2)cc1	i	i	6.8	i	i	12	8.3	5.3
CN(C)c1oc(-c2ccccc2)nc1C#N	i	i	i	i	i	i	nt	nt
OC[C@@H]1CC[C@@H](Cc2ccc(-c3ccccc3)cc2)O1	i	nt	5.6	i	i	i	6.7	4.8
CCc1ccc2oc(C(=O)Nc3nonc3C)c(C)c2c1	i	i	12	i	i	11	7.8	3.6
COc1ccc(NC(=S)NCCCN2CCOCC2)cc1	i	i	i	i	i	i	nt	nt
Cc1ccsc1C(=O)NNC(=O)C1CCCCC1C(=O)O (stereo unspecified)	i	i	6.2	i	i	16	4.0	i
CC1(C)CC(=O)C2=C(C1)NC(=O)NC2c1ccc(Cl)cc1 (stereo unspecified)	i	i	i	i	i	i	nt	nt
O=C(CN1CCN(c2ccccc2)CC1)Nc1ccccc1C(=O)NCCc1ccccc1	i	nt	4.7	i	5.8	i	6.7	4.8

High-throughput results deposited in PubChem BioAssay by The Scripps Research Institute Molecular Screening Center.
